# “And” between values parts separate entries of the source, which are not always exact repeats. Equal entries are not always repeated.
# Tested on: Plasmodium falciparum
# Assay: GSK_TCMDC: Inhibition of Plasmodium falciparum Dd2 in whole red blood cells, using parasite LDH activity as an index of growth. Test compounds present at 2uM
# Format: functional
row,Structure (SMILES),Inhibition
1,CC(=O)Nc1cccc(CNc2cc(C)nc(Nc3ccc(C)cc3)n2)c1,23%
2,COc1cccc(C(C)(C)NC[C@@H](O)[C@H](Cc2ccccc2)NC(=O)c2cc(C3CCCC3)cc(N3CCCCS3(=O)=O)c2F)c1.O=CO,99%
3,O=C(Nc1ccc(OC2CCN(Cc3ccccc3)CC2)c(Cl)c1)c1ccco1.O=C(O)C(F)(F)F,96%
4,Cc1ccnc(NC(c2cccc(Cl)c2Cl)c2ccc3cccnc3c2O)c1 (stereo not given),38%
5,Cc1cccc2nc(-c3ccc(-c4cccc(CN5CCN(c6ccc(C#N)cn6)CC5)c4)s3)[nH]c12.O=C(O)C(F)(F)F,8%
6,CN1C(C)(C)CC(NC(=O)c2ccc(-c3nc4cc(Cl)c(Cl)cc4[nH]3)cc2)CC1(C)C,97%
7,Cc1[nH]c2cc(F)ccc2c(=O)c1Cc1ccc(Cl)cc1.Cc1[nH]c2cccc(F)c2c(=O)c1Cc1ccc(Cl)cc1,92% and 94%
8,CN(C)c1ccc(-c2csc(C(=O)NC3CCN(Cc4ccc(C(C)(C)C)cc4)C3)c2)cc1.O=C(O)C(F)(F)F (stereo not given),50%
9,CCN(CC)CCc1ccc2c(=O)cc(CCc3cccc(F)c3F)n(CC(=O)N(C)Cc3ccc(-c4ccc(C(F)(F)F)cc4)cc3)c2c1.O=C(O)C(O)C(O)C(=O)O,45%
10,COc1cccc2cc(C(=O)N[C@@H](CC(C)C)C(=O)N[C@H](C=NN3CCOC3=O)Cc3ccccc3)oc12,70%
11,Cc1nc(O)c2c(ccc3ccc(CNc4ccc(C(=O)N[C@@H](CCC(=O)O)C(=O)O)cc4)cc32)n1,95%
12,CN1CCN(c2ccc(Nc3ccnc4ccc(-c5ccccc5)cc34)cc2)CC1,100%
13,CNC(=O)c1cc(S(=O)(=O)Nc2ccc(OC)cc2)cs1,48%
14,CN(CCCN(C)c1cc(NC(=O)c2ccc(F)cc2)ccn1)Cc1cccc(O)c1.O=C(O)C(F)(F)F,0%
15,CN1CCC(c2cc3c(cc2Br)CCN3C(=O)Nc2ccc(-c3ccncc3)c(Cl)c2)CC1,0%
16,N#Cc1ccc(CN2CCC(Oc3ccc(NC(=O)c4cccs4)cc3)C2)cc1.O=C(O)C(F)(F)F (stereo not given),65%
17,CC(C)CCN(Cc1cncn1Cc1cccc(C(F)(F)F)c1)C(=O)c1ccccc1C#N,96%
18,O=C(NC1CCCCC1)C1CCCN(C(=O)c2ccc(O)c(-c3ccc(Cl)c(Cl)c3)c2)C1 (stereo not given),42%

row,Structure (SMILES),Inhibition
1,Cc1cc(Nc2ccc3ccccc3c2)n2ncnc2n1,95%
2,Cc1c(CNCCCNc2nc3cscc3[nH]2)sc(C(F)F)c1Br.Cl,11%
3,c1ccc(-c2[nH]c3ccccc3c2CN2CCC(N3CCCCC3)CC2)nc1,82%
4,O=C(Nc1cccc(F)c1)NC1CCN(CCCCCNC(=O)C2CC2c2ccc(Cl)c(Cl)c2)CC1 (stereo not given),12%
5,N#Cc1ccc2[nH]cc(C(=O)CCCCCN(Cc3ccccc3)Cc3ccccc3)c2c1,97%
6,COc1ccc(CN(C)CCCc2ccc(NC(=O)c3cc4ccccc4[nH]3)cc2)cc1OC.O=C(O)/C=C/C(=O)O,31%
7,c1cncc(-c2cc(N3CCc4ccccc4C3)nc(-c3ccncc3)n2)c1,100%
8,NC1CCN(Cc2ccc(-c3cccc(-c4nc5ccccc5[nH]4)c3)cc2)C1.O=C(O)C(F)(F)F (stereo not given),0%
9,Cc1cc(N[C@@H](CC(C)C)C(=O)NCCOc2ccccc2)nc(NCCc2ccccc2)n1.O=C(O)C(F)(F)F,29%
10,CCC(C)CN1CCN(c2ccc(NC(=O)c3cccs3)cc2)C(C)C1.O=C(O)C(F)(F)F (stereo not given),95%
11,CCCO[C@H](C(=O)OC)[C@@H](CC1Cc2ccccc2C1)C(=O)NCCC1=CCCCC1,57%
12,COc1cc(O)c2c(=O)c(OC)c(-c3cccc(Cl)c3OCC(=O)O)oc2c1OC,0%
13,Cc1cnc(C(=O)Nc2cccc(-c3ccc(-c4nc5cc(F)ccc5[nH]4)cc3)c2)cn1,13%
14,O=C(NC1CCN(Cc2ccccc2)CC1)c1cccc(-c2cc3cc(Cl)c(Cl)cc3[nH]2)c1.O=C(O)C(F)(F)F,86%
15,CN(C)CCOc1cc(NC(=O)Nc2ccc(-c3ccncc3)c(C(F)(F)F)c2)ccc1Cl,79%
16,CCNc1cc(C(=O)N[C@@H](Cc2ccc(F)c(F)c2)[C@H](O)CNC2CCCCC2)cc(N2CCCCS2(=O)=O)c1.Cl,84%
17,CC(C)NCC(O)COc1ccc(Cc2ccc(OCC(O)CNC(C)C)cc2)cc1.Cl (stereo not given),18%

# — ChEMBL document CHEMBL1157539, “Thousands of chemical starting points for antimalarial lead identification” (Nature, 2010)
